From PubChem BioAssay (NCATS) come the findings set out here.

Results filed as inconclusive are left out. Active and inactive are the calls of the source. Unless noted, calls follow the shape of the dose curve; as a rule, active = well fitted cell-killing curve with a large enough effect; inconclusive = small, poorly fitted or top-dose-only effect; inactive = flat fitted curve, though single readings scatter.

Assay [1] is described as follows: Cell Viability - LYMP2-023 (AID 975).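 Also: cellular ATP measured by luciferase luminescence as viability proxy; series mostly up to about 92 µM; plate controls were DMSO only for no effect and 92 µM tetraoctylammonium bromide control for full effect; nearly all actives have a fitted effect of over 55% in size.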 The essentials: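 Steps: seed 2500 human lymphoblastoid cells per well, incubate 5 hr at 37 C, add compound for 24 hr at 37 C, add CellTiter-Glo, hold 30 min at room temperature, read luminescence. AC50 derived by Hill modelling.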
Assay [2] is described as follows: Cell Viability - LYMP2-025 (AID 976).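 Also: series mostly up to about 92 µM; plate controls were DMSO only for no effect and tetraoctylammonium bromide control for full effect.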 In short, it runs like this:
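Acute cytotoxicity is scored as a concentration-dependent fall in intracellular ATP, measured by luciferase luminescence, in human lymphoblastoid LYMP2-025 cells exposed to compound for 24 hours at 37 C. AC50 values come from standard Hill fits.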

The nature of assay [3]: Cell Viability - LYMP2-002 (AID 977).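 Also: series mostly up to about 92 µM; compound exposure lasted 24 h at 37 °C; plate controls were DMSO only for no effect and 92 µM tetraoctylammonium bromide for full effect.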 In short, it runs like this: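 Human lymphoblastoid cells, 2500/well, complete medium; 5 h 37 C settle; compound 24 h 37 C; CellTiter-Glo, 30 min RT; luminescence. Decrease in ATP = cytotoxicity; AC50 via Hill equation.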
Assay [4] in a line: Cell Viability - LYMP2-006 (AID 978). Also: series mostly up to about 92 µM; % is scaled to controls: 0 for no effect and ±100 for the full control effect; nearly all actives have a fitted effect of over 60% in size. The essentials: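 Potency values are Hill-fit AC50s for decreases in intracellular ATP (CellTiter-Glo luminescence). LYMP2-006 lymphoblastoid cells, 2500 per well, were exposed to compound in complete culture medium for 24 hr at 37 C.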
Assay [5] is described as follows: Cell Viability - LYMP2-007 (AID 979).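 Also: cells exposed to compound for 24 h before reading; 0% = DMSO only and the negative end = 92 µM tetraoctylammonium bromide; nearly all actives have a fitted effect of over 60% in size.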 The essentials: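 Cells are seeded at 2500 per well and rested 5 hr. Compounds are then added over a concentration series for 24 hr at 37 C. CellTiter-Glo is added for 30 min at room temperature before luminescence reading.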
Assay [6] in a line: Cell Viability - LYMP2-010 (AID 981). Also: % is scaled to controls: 0 for no effect and ±100 for the full control effect; nearly all actives have a fitted effect of over 55% in size. The essentials:
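Steps: seed 2500 LYMP2-010 cells per well; incubate 5 hr at 37 C; add compound; incubate 24 hr at 37 C; add CellTiter-Glo, wait 30 min at room temperature; read luminescence. Concentration-response fitted to Hill equation for AC50.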

Assay [7] is described as follows: Cell Viability - LYMP2-012 (AID 982).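 Also: cellular ATP by luciferase luminescence where a drop means cytotoxicity; cells exposed to compound for one day before reading; 0% = DMSO only and full loss = 92 µM tetraoctylammonium bromide; nearly all actives have a fitted effect of over 55% in size.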
Assay [8] in a line: Cell Viability - LYMP2-014 (AID 983).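 Also: series mostly up to about 92 µM; plate controls were DMSO only for no effect and 92 µM tetraoctylammonium bromide for full effect; nearly all actives have a fitted effect of over 50% in size.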 In short, it runs like this:
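Cells are plated at 2500/well and left 5 hr at 37 C. Compounds are added across a concentration range and incubated 24 hr at 37 C in complete medium. CellTiter-Glo is added, and luminescence is read after 30 min at room temperature.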

The nature of assay [9]: Cell Viability - LYMP2-018 (AID 985).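 Also: compound exposure lasted 24 hr at 37 °C; plate controls were DMSO only for no effect and tetraoctylammonium bromide at 92 µM for full effect; nearly all actives have a fitted effect of over 50% in size.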 In short, it runs like this:
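Seed 2500 lymphoblastoid cells per well, incubate 5 hr at 37 C, add compound and incubate 24 hr at 37 C, add CellTiter-Glo, wait 30 min at room temperature, then read luminescence.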

A short description of assay [10]: Cell Viability - LYMP2-020 (AID 986).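 Also: series mostly up to about 92 µM; plate controls were DMSO only for no effect and tetraoctylammonium bromide at 92 µM for full effect; nearly all actives have a fitted effect of over 55% in size.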 In short, it runs like this:
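Seed 2500 cells per well and incubate 5 hr at 37 C. Add compounds at a concentration series and incubate 24 hr at 37 C. Add CellTiter-Glo, wait 30 min at RT, read luminescence, and fit a Hill curve for AC50.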

Assay [11] is described as follows: Cell Viability - LYMP2-024 (AID 988).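 Also: plate controls were DMSO only for no effect and 92 µM tetraoctylammonium bromide for full effect; nearly all actives have a fitted effect of over 60% in size.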 The essentials: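 qHTS cytotoxicity, human lymphoblastoid line, complete medium; 24 h cpd treatment, 37 C; CellTiter-Glo ATP luminescence readout; tetraoctylammonium bromide positive control; AC50 via Hill fit.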
Assay [12] in a line: Cell Viability - LYMP2-026 (AID 989). Also: % is scaled to controls: 0 for no effect and ±100 for the full control effect; nearly all actives have a fitted effect of over 50% in size. In short, it runs like this: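 Cells are seeded at 2500 per well and held 5 hr at 37 C. Compounds are added in concentration series for 24 hr, then CellTiter-Glo reagent is applied and luminescence read.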
The nature of assay [13]: Cell Viability - LYMP1-002 - Assay at 24 hr (AID 993). Also: % is scaled to controls: 0 for no effect and ±100 for the full control effect. The essentials:
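Acute toxicity is measured as concentration-dependent loss of cellular ATP in a human lymphoblastoid line (Coriell LYMP1-002) after 24 h treatment in complete medium. ATP is quantified by luciferase luminescence and AC50 derived by Hill modelling.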

The nature of assay [14]: Cell Viability - LYMP1-002 - Assay at 40 hr (AID 994).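 Also: 0% = DMSO only and full inhibition = 92 µM tetraoctylammonium bromide; nearly all actives have a fitted effect of over 60% in size.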 In short, it runs like this:
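Cells are plated at 2500 per well and rested 5 hr at 37 C. Compounds are added and incubated 40 hr at 37 C. CellTiter-Glo reagent is added for 30 min at room temperature before luminescence is read.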

The nature of assay [15]: qHTS Assay for Identification of Small Molecule Inducers of Hypoxia Response (AID 2120; active = well fitted curve in the direction sought with a large enough effect in the signal ratio, with a control signal flat, not every such curve was filed as active; the % refers to the signal ratio; also: 0% is about no effect). The essentials:
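Cell-based qHTS for reporter induction: hypoxia response element controlled beta-lactamase in ME-180 cells. Compounds incubated 17 h at 37 degrees C; activity from blue/green (460/530 nm) ratio, inducers ranked by AC50.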

Assay [16] has as its target Bile acid receptor (Homo sapiens) (UniProt Q96RI1). The experiment in a line: qHTS assay for small molecule antagonists of farnesoid X receptor signaling (AID 588526; calls by dose curve; also: % is scaled to controls: 0 for no effect and ±100 for the full control effect). In short, it runs like this: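 Antagonist mode: titrated compounds tested against chenodeoxycholic acid stimulation (normalized to 50 uM CDCA and DMSO) in GeneBLAzer HEK293T cells for 16 h. Beta-lactamase read by CCF4 fluorescence; IC50 from Hill fits.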

Assay [17] has the same target. The experiment in a line: qHTS assay for small molecule agonists of farnesoid X receptor signaling (AID 588527; calls by dose curve;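 also: series mostly up to about 77 µM; 0% = vehicle basal and 100% = reference agonist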). The following applies: HEK293T FXR-UAS-bla, beta-lactamase ratio, 16 h; activation: stronger effect = higher value. In short, it runs like this: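 FXR-UAS-bla HEK293T, 10% dialyzed FBS; cpds up to 92 uM titration, 16 h 37 C; CCF4 dye 2 h RT; fluorescence. Normalized to chenodeoxycholic acid 100 uM (100%) and DMSO (0%); Hill fit gives EC50, efficacy.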

The target of assay [18] is Peroxisome proliferator-activated receptor delta (Homo sapiens) (UniProt Q03181). The assay is described as follows: qHTS assay for small molecule agonists of peroxisome proliferator-activated receptor delta signaling (AID 588534; calls by dose curve;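 also: 0% = DMSO basal wells and 100% = positive control agonist at 10 µM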). The essentials: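 Agonist-mode qHTS; reporter cells, 5 hrs 37 C pre-incubation; compound titration, 18 hrs 37 C; CCF4 dye, 2 hrs RT; fluorescence read. EC50/efficacy via Hill fit.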
Peroxisome proliferator-activated receptor delta (Homo sapiens), sequence (Q03181 whole entry, looked up): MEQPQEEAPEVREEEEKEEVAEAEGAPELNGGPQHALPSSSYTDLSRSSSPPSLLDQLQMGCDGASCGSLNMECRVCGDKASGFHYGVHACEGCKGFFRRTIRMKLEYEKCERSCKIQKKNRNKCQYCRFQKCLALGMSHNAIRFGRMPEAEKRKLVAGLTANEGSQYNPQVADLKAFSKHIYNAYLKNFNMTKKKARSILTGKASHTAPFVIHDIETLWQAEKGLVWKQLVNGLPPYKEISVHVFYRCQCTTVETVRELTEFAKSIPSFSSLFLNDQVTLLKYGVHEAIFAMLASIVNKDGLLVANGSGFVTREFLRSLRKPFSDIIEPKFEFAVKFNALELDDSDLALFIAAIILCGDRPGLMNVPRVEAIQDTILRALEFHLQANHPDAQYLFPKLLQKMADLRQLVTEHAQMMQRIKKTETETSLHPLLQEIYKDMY

The target of assay [19] is Vitamin D3 receptor (Homo sapiens) (UniProt P11473). The assay is described as follows: qHTS assay for small molecule antagonists of vitamin D receptor signaling (AID 588541; calls by dose curve;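 also: receptor activated by calcitriol during compound treatment; series mostly up to about 77 µM; % is scaled to controls: 0 for no effect and ±100 for the full control effect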). In short, it runs like this:
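VDR-UAS-bla HEK293T cells in 2% charcoal-stripped FBS were stimulated with 1-alpha,25-dihydroxyvitamin D3 (3 nM final) plus compound for 16 h at 37 C. The beta-lactamase CCF4 readout was normalized to 50 nM agonist and DMSO, and Hill fits gave IC50.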

Assay [20] has the same target. The experiment in a line: qHTS assay for small molecule agonists of vitamin D receptor signaling (AID 588543; calls by dose curve;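 also: 0% = DMSO basal and 100% = reference agonist control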). The essentials:
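Agonist-mode beta-lactamase reporter: HEK293T VDR-UAS-bla cells in charcoal-stripped 2% FBS, compound series 16 h 37 C, CCF4 2 h RT. EC50 from Hill fit, scaled against DMSO and 50 nM calcitriol control.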

Assay [21] is described as follows: qHTS assay for small molecule agonists of retinoid X receptor alpha signaling (AID 588544). To be noted: HEK293T RXRa-UAS-bla, beta-lactamase reporter, 18 h; 530 nm emission.

Bile acid receptor (Homo sapiens), sequence (Q96RI1 whole entry, looked up): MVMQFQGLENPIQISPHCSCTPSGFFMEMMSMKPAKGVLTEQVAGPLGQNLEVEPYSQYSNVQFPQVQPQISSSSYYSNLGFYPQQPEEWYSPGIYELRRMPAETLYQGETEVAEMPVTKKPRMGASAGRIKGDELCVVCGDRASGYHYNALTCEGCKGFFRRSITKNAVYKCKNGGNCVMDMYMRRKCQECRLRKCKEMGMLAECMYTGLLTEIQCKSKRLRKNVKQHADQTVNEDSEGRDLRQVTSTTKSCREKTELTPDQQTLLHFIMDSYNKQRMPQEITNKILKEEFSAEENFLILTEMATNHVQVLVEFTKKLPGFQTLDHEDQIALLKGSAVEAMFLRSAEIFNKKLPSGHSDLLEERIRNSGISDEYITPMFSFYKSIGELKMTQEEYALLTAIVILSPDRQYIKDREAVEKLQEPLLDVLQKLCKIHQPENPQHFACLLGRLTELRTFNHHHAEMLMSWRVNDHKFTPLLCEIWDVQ
Vitamin D3 receptor (Homo sapiens), sequence (P11473 whole entry, looked up): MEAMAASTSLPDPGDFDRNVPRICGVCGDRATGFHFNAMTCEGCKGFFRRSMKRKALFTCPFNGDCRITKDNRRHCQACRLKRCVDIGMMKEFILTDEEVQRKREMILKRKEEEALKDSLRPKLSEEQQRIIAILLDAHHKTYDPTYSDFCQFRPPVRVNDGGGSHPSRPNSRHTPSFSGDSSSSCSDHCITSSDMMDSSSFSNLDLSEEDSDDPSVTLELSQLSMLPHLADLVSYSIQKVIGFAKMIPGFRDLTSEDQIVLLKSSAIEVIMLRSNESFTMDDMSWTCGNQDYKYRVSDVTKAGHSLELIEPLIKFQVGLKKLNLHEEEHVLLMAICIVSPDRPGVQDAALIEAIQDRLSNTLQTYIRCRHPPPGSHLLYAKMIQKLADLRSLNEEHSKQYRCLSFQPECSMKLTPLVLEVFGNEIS

Regarding `O=Cc1ccccc1`, the molecule was classed as inactive in assay [1], in [2], in [3], in [4], in [5] and in assay [7]. Also, the molecule was classed as inactive in [8], in assay [9], in assay [10], in assay [11], in assay [12] and in assay [13]. The call in assay [15] and in assay [19] was inactive. The Potency result in assay [6], in [14], in [16], in assay [18] and in assay [20] was “inactive” in each case. In addition, the activation in assay [17] was -1.64% (inactive). Further, the max response in assay [21] worked out at 10.9%.
